Screens: PubChem, The Scripps Research Institute Molecular Screening Center
The list is not random: actives were taken first. Their share in the collection is about 1.3%.
S1P4 antagonist – S1P4 receptor antagonists, primary screen, cell-based; S1P4-expressing cells, antagonist mode, reporter read-out; inhibition, % at 4.98 µM; 220,000 tested, 0.26% active; in the data active means inhibition above about 29%;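 further: 0% = wells stimulated with agonist and 100% = vehicle wells without agonist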
Target sequence (O95977 whole entry, looked up): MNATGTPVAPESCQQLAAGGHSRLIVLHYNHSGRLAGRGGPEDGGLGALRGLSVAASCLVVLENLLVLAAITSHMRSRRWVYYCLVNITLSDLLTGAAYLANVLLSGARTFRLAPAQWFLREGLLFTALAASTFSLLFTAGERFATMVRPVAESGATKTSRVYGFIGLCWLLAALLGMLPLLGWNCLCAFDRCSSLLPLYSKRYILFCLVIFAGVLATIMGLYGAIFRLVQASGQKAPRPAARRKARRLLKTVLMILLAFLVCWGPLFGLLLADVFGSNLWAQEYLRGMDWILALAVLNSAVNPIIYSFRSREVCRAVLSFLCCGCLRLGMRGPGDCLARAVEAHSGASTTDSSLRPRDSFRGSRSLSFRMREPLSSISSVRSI
GALR2 agonist – GALR2 receptor agonists, primary screen, cell-based. GALR2-expressing cells, agonist activation read-out. activation, % (test concentration not listed). 140,000 tested, 0.48% active. AID 803, 2007; in the data active means activation above about 5%, passing the limit was not always enough;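 further: 0% = vehicle buffer wells and 100% = reference agonist at full effect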
GALR2 blocker – GALR2 antagonists in receptor-expressing cells, primary screen. 140,000 tested, 0.39% active. AID 828, 2007. Galanin receptor type 2 (Homo sapiens), O43603. antagonist mode. inhibition, % at 4 µM;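 further: cells stimulated with galanin 1-16 at roughly its EC80; 0% = agonist challenge control and 100% = basal control without agonist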
S1P4 ag – S1P4 receptor agonists, primary screen, cell-based; S1P4-expressing cell line, agonist reporter assay; 220,000 tested, 0.35% active; Sphingosine 1-phosphate receptor 4 (Homo sapiens), O95977; activation, % at 4.98 µM; in the data active means activation above about 11%;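 further: 0% = DMSO vehicle and 100% = reference agonist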
S1P3 antag-1 – S1P3 receptor antagonists, primary screen, cell-based. inhibition, % at 4.98 µM. CHO S1P3 NFAT-BLA reporter, FRET fluorescence, antagonist mode. Sphingosine 1-phosphate receptor 3 (Homo sapiens), Q99500. 170,000 tested, 0.27% active;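 active means inhibition above the plate cutoff, the mean inhibition of test wells on that plate plus 3 SD, cut at about 28% in these data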;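 further: cells challenged with S1P at its EC80 of 0.8 µM; blue over green emission ratio from cleaved BLA substrate after 4 h stimulation; 0% = S1P-stimulated wells and 100% = unstimulated DMSO-only wells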
S1P3 antag-2 – S1P3 receptor antagonists, retest, confirmation, cell-based; 240 tested, 30% active; AID 1429, 2008; CHO S1P3 NFAT-BLA reporter, FRET, antagonist mode; shares compounds with S1P3 antag-1; inhibition, % at 4.98 µM;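 active means inhibition above the hit threshold that was computed for the earlier primary screen, cut at about 30% in these data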;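 further: 0% = S1P-stimulated wells and 100% = unstimulated DMSO-only wells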
GALR2 blk conf – GALR2 antagonists, retest of hits, confirmation, cell-based. shares compounds with GALR2 blocker. GALR2-expressing cells, antagonist mode, inhibition. inhibition, % at 4 µM. 480 tested, 60% active. AID 866, 2007;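 further: cells stimulated with galanin at about its EC80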
BLA inhib ctr – inhibitors of NFAT-driven beta-lactamase reporter, confirmation, counter-screen for GALR2 antagonist project, CHO NFAT-bla cells, FRET readout; shares compounds with GALR2 blocker; 480 tested, 36% active; thapsigargin-stimulated; inhibition, % at 4.2 µM;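 active means inhibition above the mean inhibition across tested compounds plus 3 SD, cut at about 27% in these data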;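 further: 0% = 500 nM thapsigargin stimulated wells and 100% = unstimulated BSA only wells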
S1P4 agonist cf – S1P4 receptor agonists, retest, confirmation, cell-based, high throughput; shares compounds with S1P4 ag; S1P4 agonist cell-based reporter assay; activation, % at 4.98 µM; 740 tested, 7% active; in the data active means activation above about 12%;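 further: 0% = vehicle and 100% = full reference agonist response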
S1P1 agonist – S1P1 receptor agonists, human, counter-screen for S1P4 agonist project, cell-based; 740 tested, 4% active; S1P1 agonist cell-based assay, activation; activation, % at 4.98 µM; shares compounds with S1P4 ag; in the data active means activation above about 21%;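 further: 0% = vehicle wells and 100% = reference agonist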
S1P4 antag conf – S1P4 receptor antagonists, human, confirmation, cell-based; shares compounds with S1P4 antagonist; S1P4-expressing cell line, antagonist mode, reporter read-out; inhibition, % at 4.98 µM; 520 tested, 71% active; AID 1524, 2009; in the data active means inhibition above about 30%
S1P1 antag – S1P1 receptor antagonists, human, counter-screen for S1P4 antagonist project, cell-based; shares compounds with S1P4 antagonist; cell-based S1P1 antagonist counterscreen, inhibition; inhibition, % at 4.98 µM; 520 tested, 37% active; AID 1564, 2009; in the data active means inhibition above about 40%;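 further: receptor stimulated with S1P near its EC80; 0% = agonist stimulated wells and 100% = vehicle only wells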
* = called active by the depositor. Unless noted, no stated cut-off is given here; in the data, active means inhibition above about 27%; inactive means the rest.

Screening CN(C)CCCN1C(=O)c2cccc3c([N+](=O)[O-])ccc(c23)C1=O returned S1P4 antagonist 91.7*, GALR2 agonist 0.8, GALR2 blocker 56.4*, S1P4 ag 3.5, S1P3 antag-1 33.1*, S1P3 antag-2 -0.3, GALR2 blk conf 47.8* and BLA inhib ctr 30.6*.
Screening CCc1ccc2c(CSc3nnnn3C)cc(=O)oc2c1 returned S1P4 antagonist 3.0, S1P4 ag 0.3 and S1P3 antag-1 -5.8.
`CCN1CCN(C(CNS(=O)(=O)c2cccs2)c2cccnc2)CC1` (stereo not drawn) gave S1P4 antagonist 7.2, S1P4 ag -1.6 and S1P3 antag-1 -12.7.
Cc1ccccc1NC(=O)/C=C/c1ccc([N+](=O)[O-])s1 was read as S1P4 antagonist 12.7, GALR2 agonist 0.7, GALR2 blocker 34.0*, S1P4 ag -0.4, S1P3 antag-1 35.7*, S1P3 antag-2 42.1*, GALR2 blk conf 59.8* and BLA inhib ctr 62.4*.
`COc1ccc(C2NC(=O)C(C#N)=C(S)N2c2ccc(C)cc2)cc1OC` (stereo not drawn) gave S1P4 antagonist 8.8, S1P4 ag 0.1 and S1P3 antag-1 8.2.
`O=C(/C=C/c1cn(CC(O)CN2CCCCC2)c2ccccc12)c1cccs1` (stereo not drawn) gave S1P4 antagonist 30.5*, GALR2 agonist 0.1, GALR2 blocker 8.7, S1P4 ag 0.6, S1P3 antag-1 31.5*, S1P3 antag-2 8.8, S1P4 antag conf 52.5* and S1P1 antag 45.5*.
For Cc1cc(C(=O)CSc2nc3ccccc3c(=O)n2C)c(C)n1CC1CCCO1 (stereo not drawn) the results were S1P4 antagonist -28.6, S1P4 ag 196.0*, S1P3 antag-1 33.4*, S1P3 antag-2 36.9*, S1P4 agonist cf -1.8 and S1P1 agonist 2.8.
For CCc1cc(/C(Cc2ccccn2)=N\Nc2ccccc2)c(O)cc1O the results were S1P4 antagonist 2.7, S1P4 ag -1.0 and S1P3 antag-1 0.8.
`CC(C)C(c1nnnn1C(C)(C)C)N1CCN(c2cccc(Cl)c2)CC1` (stereo not drawn) gave S1P4 antagonist 12.7, GALR2 agonist -1.2, GALR2 blocker -6.9, S1P4 ag -0.5 and S1P3 antag-1 17.2.
For CCN(CC)c1ccc2cc(-c3nc(-c4ccc(OC)cc4)cs3)c(=O)oc2c1 the results were S1P4 antagonist 6.1, GALR2 agonist -4.0, GALR2 blocker 78.1*, S1P4 ag 2.4, S1P3 antag-1 42.2*, S1P3 antag-2 97.1*, GALR2 blk conf 75.3* and BLA inhib ctr 85.0*.
Screening COc1cc(C(C(=O)Nc2c(C)cccc2C)N(C)C(=O)c2ccc(-n3cnnn3)cc2)ccc1O (stereo not drawn) returned S1P4 antagonist -18.8, S1P4 ag 0.1 and S1P3 antag-1 4.2.
Cc1ccccc1Cn1nc(C)c(NC(=O)c2cc3nc(-c4ccco4)cc(C(F)(F)F)n3n2)c1C was read as S1P4 antagonist 9.4, GALR2 agonist 0.0, GALR2 blocker -4.2, S1P4 ag 0.6 and S1P3 antag-1 -1.2.
O=C(NC(Nc1nc2ccc([N+](=O)[O-])cc2s1)(C(F)(F)F)C(F)(F)F)c1ccccc1Cl was read as S1P4 antagonist 43.4*, GALR2 agonist -2.5, GALR2 blocker 96.5*, S1P4 ag -1.2, S1P3 antag-1 69.5*, S1P3 antag-2 53.1*, GALR2 blk conf 94.2*, BLA inhib ctr 91.0*, S1P4 antag conf 64.5* and S1P1 antag -1.8.
For Cc1nc2ccc(NC(=O)c3cc(S(=O)(=O)N(C)c4ccccc4)ccc3Cl)cc2s1 the results were S1P4 antagonist -6.8, GALR2 agonist 4.4, GALR2 blocker 36.8*, S1P4 ag 4.1, S1P3 antag-1 30.5*, S1P3 antag-2 10.4, GALR2 blk conf 31.2* and BLA inhib ctr 5.1.
`CCCCC(CC)C(=O)NCCc1ccc(S(N)(=O)=O)cc1` (stereo not drawn) gave S1P4 antagonist -18.8, GALR2 agonist -0.9, GALR2 blocker 10.1, S1P4 ag 1.4 and S1P3 antag-1 1.5.
Screening Cc1sc2ncnc(NCC3COc4ccccc4O3)c2c1C (stereo not drawn) returned S1P4 antagonist -15.6, GALR2 agonist -0.3, GALR2 blocker 38.6*, S1P4 ag -2.7, S1P3 antag-1 32.1*, S1P3 antag-2 33.0*, GALR2 blk conf 45.6* and BLA inhib ctr 10.7.
`Oc1c(Cl)cc(Cl)cc1C=Nc1cc(C(F)(F)F)ccc1N1CCc2ccccc2C1` gave S1P4 antagonist 4.7, S1P4 ag -0.9 and S1P3 antag-1 5.1.
For CC[C@@H]1C=C(C)C[C@H](C)C[C@H](OC)[C@H]2O[C@@](O)(C(=O)C(=O)N3CCCC[C@H]3C(=O)O[C@H](/C(C)=C/[C@@H]3CC[C@@H](O)[C@H](OC)C3)[C@H](C)[C@@H](O)CC1=O)[C@H](C)C[C@@H]2OC the results were S1P4 antagonist -3.7, GALR2 agonist -1.1, GALR2 blocker 101.1*, S1P4 ag -7.2, S1P3 antag-1 89.1*, S1P3 antag-2 104.6*, GALR2 blk conf 103.1* and BLA inhib ctr 103.6*.
